# Assay outcomes from PubChem BioAssay.
# A selection: hits, their analogues and other compounds. The true share with any hit is near 2.4%.
# Mito fusion yeast = mitochondrial division inhibition or fusion activation; AID 485298; 0.23% of 320,000 active; Potency, µM (top dose mostly 46.1 µM), inactives show at the top dose growth rescue (activation), actives largely listed as activators; S. cerevisiae fusion-defective mutant growth rescue, CellTiterGlo 48 h; also: % of control where 0% means no effect; nearly all actives have a fitted effect of over 45% in size
#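 Temperature-sensitive fusion-defective S. cerevisiae (e.g. fzo1-1, mgm1-5) were grown with compound in YPEG medium (3% ethanol, 3% glycerol) for 48 hours at 37C. Growth rescue was measured as viability by CellTiterGlo luminescence after 10 minutes at ambient.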
# TDP43 rescue = inhibitors of TDP-43 toxicity in yeast. Potency, µM (highest dose often 46.1 µM), without a hit: at the highest dose growth rescue (activation), hits mostly activators. AID 652104. TDP-43 expressing yeast growth rescue, BacTiter-Glo, 24 h. 1.8% of 410,000 active; also: % of control where 0% means no effect; nearly all actives have a fitted effect of over 50% in size
#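 Yeast expressing TDP-43 (pregrown in raffinose, seeded at OD600=0.02 in galactose medium) exposed to compounds 24 hr at 30 deg C. Growth read by BacTiter-Glo luminescence; rescue of toxicity appears as increased signal.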
# Abeta yeast res = A-beta toxicity reversal in yeast. yeast expressing A-beta42, growth rescue, OD600, 48 h; response scale: 0% DMSO, 100% iron-clioquinol control. Potency, µM (highest dose often 46.1 µM), most hits filed as activators. 0.063% of 410,000 active; also: nearly all actives have a fitted effect of over 55% in size
#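 Yeast growth medium received pinned compounds, then yeast cells expressing toxic A-beta were added; plates incubated at 30 C for 48 hr. Growth read as absorbance at 600 nm, normalized to DMSO and equimolar FeCl3 plus clioquinol controls.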
# A-T KAP1 phos = candidate therapy for ataxia-telangiectasia; F2112 A-T fibroblasts, KAP-1 phosphorylation AlphaLISA; neocarzinostatin DNA damage 30 min before lysis; Potency, µM (highest dose often 57.5 µM), without a hit: at the top dose activation, usual class: activators; 0.19% of 320,000 active; AID 485349; also: % of control where 0% means no effect; nearly all actives have a fitted effect of over 45% in size
#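 hTERT-immortalized A-T patient fibroblasts (F2112), 500 cells/well in OPTI-MEM, 1% FBS, got compounds for 60 min, then NCS for 30 min at 37C. Lysates were then assayed for phospho-KAP-1 by AlphaLISA (anti-pKAP1 donor, anti-KAP1 acceptor beads), 6 hr at 25C.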
# FUS suppressor = FUS proteinopathy suppression in yeast; 0.24% of 390,000 active; S. cerevisiae FUS-expressing, growth rescue, OD600, 24 h; Potency, µM (doses to about 76.6 µM), hits mostly activators;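 also: plate controls were DMSO vehicle for no effect and reference control for full effect; nearly all actives have a fitted effect of over 55% in size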
#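 Read-out: OD at 600 nm after 24hr at 30C, reporting rescue of FUS-induced yeast toxicity. Cells at OD 0.005 in galactose (2%) minimal medium; compounds tested in a dilution series; CP55940 titration from 92uM final as control.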
# aSyn rescue = inhibitors of alpha-synuclein toxicity in yeast | AID 652106 | 0.14% of 370,000 active | Yeast expressing alpha-synuclein, growth rescue, BacTiter-Glo, 24 h | Potency, µM (top dose mostly 46.1 µM), for the others: top-dose growth rescue (activation), hits mostly activators; also: % of control where 0% means no effect; nearly all actives have a fitted effect of over 65% in size
#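 Readout is rescue of growth in alpha-synuclein-expressing yeast, so inhibitors of toxicity appear as activators. Growth after 24 hr at 30 deg C in galactose medium is quantified by luminescence.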
# * marks the source's active call; other numbers are inactive results; i = inactive; ? = inconclusive; · = no result given; [ ] = another dose, or the depositor's remark. Calls follow the shape of the dose curve; as a rule, active = well fitted curve in the direction sought with a large enough effect; inconclusive = small, poorly fitted or top-dose-only effect, or another doubt; inactive = no such curve, though single readings can be large; an effect the other way counts as inactive or inconclusive. Potency is read from the fitted curve at half-maximal effect.
SMILES,Mito fusion yeast,TDP43 rescue,Abeta yeast res,A-T KAP1 phos,FUS suppressor,aSyn rescue
CCN(c1ccccc1)c1nnc(NC(=O)Nc2ccc(Br)cc2)s1,·,10.2%,i,·,i,·
C=CCn1c(C)cc(C(=O)CSc2nc3ccccc3o2)c1C,-0.9%,22.4µM*,i,7.4%,i,5.3%
CCCn1c(CCCNC(=O)c2ccccc2OC)nc2ccccc21,·,-19.2%,i,·,i,·
O=C(CSc1ccccc1)NCCc1ccc(F)cc1,2.9%,-2.3%,i,5.8%,i,-3.0%
COc1ccccc1C(=O)NC1CCCCN(Cc2cccc(F)c2)C1=O (stereo not drawn),·,·,·,·,i,·
CC1Cc2ccccc2N1C(=S)NC(=O)c1ccco1 (stereo not drawn),6.9%,?,i,16.0%,i,-11.2%
CC(C)CN1C(=O)[C@@]2(CC(=O)N(C)C2c2ccccc2)c2cc(-n3cc(CCc4ccccc4)nn3)ccc21 (stereo partly drawn),·,·,·,·,i,·
CC12CCC(C(=O)NNc3ccccc3)(OC1=O)C2(C)C (stereo not drawn),4.1%,7.8%,i,3.7%,i,4.0%
Cc1cc(NC(=O)c2cc(-c3ccccc3Cl)nc3ccccc23)no1,21.9%,14.1µM*,i,-20.3%,i,2.4%
O=C1CCC[C@H]2C[C@H](NCc3ccc(F)cc3F)CC[C@]23CCCN13,·,·,·,·,i,·
C#CCOCCOCCOCCNc1nc(N2CCN(C(=O)CCCCCCCCCCNC(=O)[C@H]([C@@H](C)CC)n3cc(CCCCN=C(N)N)nn3)CC2)nc(N2CCN(C(=O)CCCCCCCCCCNC(=O)[C@H](CCCCN)n3cc(C)nn3)CC2)n1,0.6%,-79.0%,i,-0.7%,11.2µM*,-49.0%
CCC(=O)N1c2ccc(S(=O)(=O)N3CCN(c4ccccc4Cl)CC3)cc2CC1C (stereo not drawn),14.2%,35.5µM*,i,-4.9%,?,8.0%
CC[N+](C)(C)c1ccc(/C=C/c2ccc3ccccc3n2)cc1,·,·,·,·,·,-64.6%
COc1ccc(C(=O)NC2CCCc3ccccc32)cc1Br (stereo not drawn),24.2%,14.1µM*,i,-1.5%,i,3.3%
Cc1ccccc1NC(=O)CCCSc1nc2ccccc2s1,?,12.6µM*,i,10.1%,·,6.4%
O=C(Nc1ccccc1F)c1ccc(Cn2nc(N3CCN(c4ccccc4)CC3)ccc2=O)o1,·,?,i,·,i,·
COC(=O)[C@]12C[C@H](CC(=O)N3CCCCC3)C(=O)N(Cc3ccco3)C1=C[C@H](COCc1ccccc1)O[C@@H]2C,·,·,·,·,i,·
Cc1ccc(NC(=O)c2sc3nc(-c4cccs4)ccc3c2N)cc1F,·,?,i,·,i,·
COc1ccc(-n2nc([N+](=O)[O-])c(=NCc3cccnc3)n2O)cc1,12.3%,-2.4%,i,-3.6%,·,-5.3%
NC(=O)c1nsc(C(=O)N(c2ccccc2)C(C(=O)NC2CCCC2)c2ccc3ncccc3c2)c1N (stereo not drawn),-14.0%,13.4%,i,-0.6%,i,-1.3%
NC(=S)NN=C1CSSC1,·,20µM*,?,·,i,2.82µM*
O=C(Nc1c(-c2ccc(C(F)(F)F)cc2)nc2ncccn12)C1CC1,·,·,·,·,i,·
O=C(Nc1cccc(F)c1)c1ccc2c(c1)N(Cc1ccccc1)C(=O)c1ccccc1S2(=O)=O,·,16.3%,i,·,i,·
CCCCC(=O)OC1=C(C(=O)c2ccccc2)N(CC)S(=O)(=O)c2ccccc21,·,15.8µM*,i,·,i,·
O=C(COc1ccccc1)NCC1COc2ccccc2O1 (stereo not drawn),-4.2%,8.9%,i,2.0%,i,8.1%
SMILES,Mito fusion yeast,TDP43 rescue,Abeta yeast res,A-T KAP1 phos,FUS suppressor,aSyn rescue
Cc1ccc2oc(=O)n(CCCOc3ccccc3)c2c1,19.0%,35.5µM*,i,1.3%,i,8.0%
Nc1ccc(C#Cc2ccccc2)cc1,3.4%,14.1µM*,i,0.3%,i,4.9%
O=C(C1CCCN1S(=O)(=O)c1cccs1)N1CCc2ccccc2C1 (stereo not drawn),·,·,·,·,i,·
CCCN(CC1CC1)c1nc(C)nc2c1nnn2Cc1ccccc1,·,·,·,·,i,·
Cc1ccccc1OC(C)C(=O)Nc1ccc2c(c1)OCCO2 (stereo not drawn),8.4%,11.2µM*,i,14.5%,i,6.2%
Cc1cc2nc(C(C)(C)C)c(Cc3ccsc3)n2c(C)c1Br,·,12.6µM*,?,·,i,-13.5%
N/C(=N\OC(=O)CCC1CCCCC1)c1ccc([N+](=O)[O-])cc1,-4.6%,20µM*,i,0.7%,·,-5.6%
CCc1ccc(CNC(=O)CN2C(=O)c3cccnc3Oc3ccc(Cl)cc32)cc1,·,13.6%,i,·,?,·
CCc1ccc(NCc2cc3ccc(OC)cc3n(CC(=O)Nc3ccccc3OC)c2=O)cc1,·,0.0%,i,·,i,0.2%
O=C(c1ccccc1C(F)(F)F)N1CCC(Oc2cccnc2)CC1,·,·,·,·,i,·
Oc1cccc(NC(=S)N=Nc2c(O)[nH]c3ccccc23)c1,19.1%,-3.2%,i,1.26µM*,i,1.5%
O=C(CCn1c(=O)c2cccn2c2cccnc21)N1CCN(c2ccc(F)cc2)CC1,·,12.6µM*,i,·,i,·
Cc1cc(NC(=O)c2cc(-c3ccccc3C)nc3ccccc23)no1,21.6%,0.0%,i,10.0%,·,0.6%
C/C(=N/NC(=O)c1ccoc1C)c1cccs1,·,·,·,·,i,·
NNC(=O)c1ccc(COc2ccc3ccccc3c2)cc1,-40.3%,15.8µM*,i,5.6%,i,-6.7%
Cc1ccc(Cc2c(C(C)(C)C)nc3cc(C)c(Br)c(C)n23)cc1,·,0.0%,i,·,i,4.4%
CCC(=O)Nc1cccc(C(=O)OCc2cccc([N+](=O)[O-])c2)c1,-2.8%,11.2µM*,i,5.2%,i,-8.8%
Cc1cccc(NC(=O)C2CCCN2S(=O)(=O)c2cccc3cccnc23)c1C (stereo not drawn),·,·,·,·,i,·
Cc1cc2nc(C3CCCCC3)c(Cc3ccsc3)n2c(C)c1Br,·,19.8%,i,·,i,3.55µM*
CC(C)Oc1cccc(-c2n[nH]c(=S)n2N=Cc2cccc([N+](=O)[O-])c2)c1,·,·,·,·,i,·
COc1ccc(-c2cc(=Nc3ccc(C(=O)O)cc3)c3cc(C)ccc3o2)cc1,7.1%,17.8µM*,i,3.2%,i,11.0%
CCCN(CC1CC1)c1nc(C)nc(Nc2c(Cl)cc(Cl)cc2Cl)c1Cl,14.6µM*,10.3%,i,·,i,-35.1%
